{
  "source": "PubChem BioAssay (Tox21)",
  "note": "Inconclusive results are not listed. Values without a mark were called inactive. Calls come from the whole dose curve. % is set by controls: 0 for no effect and ±100 for the full control effect.",
  "data": [
    {"biological_target": "Thyrotropin receptor (Homo sapiens) (UniProt P16473)", "sequence (P16473 whole entry, looked up)": "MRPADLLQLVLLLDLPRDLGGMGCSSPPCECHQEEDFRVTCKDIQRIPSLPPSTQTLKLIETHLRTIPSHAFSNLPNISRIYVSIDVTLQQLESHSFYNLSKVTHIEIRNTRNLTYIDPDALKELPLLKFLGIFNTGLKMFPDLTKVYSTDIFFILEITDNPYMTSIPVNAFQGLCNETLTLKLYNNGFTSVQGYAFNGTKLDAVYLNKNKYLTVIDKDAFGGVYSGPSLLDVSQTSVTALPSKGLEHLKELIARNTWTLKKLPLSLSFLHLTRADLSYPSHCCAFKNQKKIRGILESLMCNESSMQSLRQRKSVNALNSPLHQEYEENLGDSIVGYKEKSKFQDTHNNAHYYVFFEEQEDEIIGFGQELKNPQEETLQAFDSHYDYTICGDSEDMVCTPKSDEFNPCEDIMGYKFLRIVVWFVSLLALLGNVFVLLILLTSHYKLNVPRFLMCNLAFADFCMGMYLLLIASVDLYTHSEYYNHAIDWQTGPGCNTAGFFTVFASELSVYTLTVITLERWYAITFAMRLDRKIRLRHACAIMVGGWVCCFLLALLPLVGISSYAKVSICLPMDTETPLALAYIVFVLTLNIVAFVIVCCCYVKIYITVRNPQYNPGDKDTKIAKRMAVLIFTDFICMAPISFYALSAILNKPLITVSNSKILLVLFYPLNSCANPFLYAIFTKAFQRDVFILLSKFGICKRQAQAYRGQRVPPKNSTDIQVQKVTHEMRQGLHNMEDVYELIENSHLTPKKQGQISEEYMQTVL", "assay": "qHTS assay to identify small molecule antagonists of the thyroid stimulating hormone receptor (TSHR) signaling pathway (AID 1259385); note: nearly all actives have a fitted effect of over 20% in size", "settings": "TSHR-HEK293 cAMP HTRF, TSH-stimulated antagonist mode; series mostly up to 92.4 µM; activity change, negative = inhibition: at the top concentration", "source_text": "U.S. Tox21 Program National Center for Advancing Translational Sciences [NCATS] NIH Chemical Genomics Center [NCGC] U.S. Environmental Protection Agency [EPA] National Institutes of Environmental Health Sciences [NIEHS] National Toxicology Program [NTP] U.S. Food and Drug Administration [FDA] Tox21 Assay Overview: TSHR is the receptor for thyrotropin (thyroid stimulating hormone or TSH), a member of the glycoprotein hormone family. TSH is released by the anterior pituitary gland and is the main regulator of thyroid gland growth and development. Upon binding circulating thyrotropin, a G-protein signal cascade activates adenylyl cyclase and […] cAMP concentration is increased. cAMP is a key second messenger involved extensively in cellular signal transduction pathways associated with the majority of G-protein coupled receptors (GPCRs). The activation of these GPCRs by neurotransmitters, lipids, nucleotides, peptides and hormones results in the activation or the inhibition of plasma membrane-bound adenylate cyclase through heterotrimeric G-proteins. A cell-based TSHR assay can be used to screen chemical compounds that modulate TSHR either in agonist or antagonist mode.\nTox21 Assay Protocol Summary: TSHR-Hek293 cells were dispensed at 800 cells/4uL/well in 1536-well white plates using a Multidrop dispenser. After the assay plates were incubated at a 37C/5% CO2 incubator for 18 hrs, 23 nL of compounds dissolved in DMSO, positive controls or DMSO only was transferred to the assay plate by a pin tool, followed by 1 ul medium containing Ro20-1724. For the antagonist mode screening, 1 uL of TSH was added on the top of the cell/compound mixtures to achieve a final agonist concentration of 1.5 ng/mL. After 30 min of incubation at room temperature, 2.5 ul/well of cAMP-d2 and 2.5 ul/well of anti-cAMP-cryptate were added respectively into the assay plates using a Flying Reagent Dispenser. The plates were incubated at room temperature for 1 hr. The fluorescence intensity in the plates was measured using an Envision plate reader. Each test compound was measured at 15 concentrations and in triplicates.", "values": [
      {"smiles": "CCC1COC(=O)O1", "note": "(stereo not given)", "activity change, negative = inhibition": "-2.12%"},
      {"smiles": "CCCCCC(=O)OCC", "activity change, negative = inhibition": "-0.77%"},
      {"smiles": "Cc1cccc(C(=O)O)c1[N+](=O)[O-]", "activity change, negative = inhibition": "-5.28%"},
      {"smiles": "CC(C)(CO)[C@@H](O)C(=O)NCCCO", "activity change, negative = inhibition": "3.17% [at 42.5 µM]"},
      {"smiles": "O=C(CN1CCN(Cc2ccc3c(c2)OCO3)CC1)N1c2ccccc2Sc2ccccc21", "activity change, negative = inhibition": "0.767% [at 42.5 µM]"},
      {"smiles": "Cc1nc2n(c(=O)c1CCN1CCC(C(=O)c3ccc(F)cc3)CC1)CCS2", "activity change, negative = inhibition": "4.04% [at 42.5 µM]"},
      {"smiles": "CCC(O)C(C)(C)C", "note": "(stereo not given)", "activity change, negative = inhibition": "-0.287%"},
      {"smiles": "C=CCOCC(CO)(COCC=C)COCC=C", "activity change, negative = inhibition": "-0.288% [at 42.5 µM]"},
      {"smiles": "O=C1OC(=O)c2ccccc21", "activity change, negative = inhibition": "0.928%"},
      {"smiles": "Oc1ccccc1Cc1ccccc1O", "activity change, negative = inhibition": "0.0753%"},
      {"smiles": "COc1cc2c3cc1Oc1cc(ccc1O)C[C@@H]1c4c(cc(OC)c(O)c4Oc4ccc(cc4)C[C@@H]3N(C)CC2)CC[N+]1(C)C", "activity change, negative = inhibition": "-5.05% [at 42.5 µM]"},
      {"smiles": "O=S(=O)(O)c1cc(O)ccc1O", "activity change, negative = inhibition": "3.4%"},
      {"smiles": "CC(C)(c1ccc(Oc2ccc3c(c2)C(=O)OC3=O)cc1)c1ccc(Oc2ccc3c(c2)C(=O)OC3=O)cc1", "activity change, negative = inhibition": "-6.3%"},
      {"smiles": "CN[C@@H]1[C@@H](O)[C@@H](O[C@@H]2[C@H](O)[C@H](O[C@H]3OC(CN)=CC[C@H]3N)[C@@H](N)C[C@H]2N)OCC1(C)O", "note": "(stereo not given in full)", "activity change, negative = inhibition": "1.5% [at 42.5 µM]"},
      {"smiles": "FC(F)(F)c1ccc(Cl)cc1Cl", "activity change, negative = inhibition": "-1.98%"},
      {"smiles": "CCOC(=O)OCC/C(SC(=O)OCC)=C(\\C)N(C=O)Cc1cnc(C)nc1N", "activity change, negative = inhibition": "-0.109% [at 42.5 µM]"},
      {"smiles": "C[C@H](CCC(=O)O)[C@H]1CC[C@H]2[C@@H]3[C@H](O)C[C@@H]4C[C@H](O)CC[C@]4(C)[C@H]3C[C@H](O)[C@]12C", "activity change, negative = inhibition": "-0.92% [at 42.5 µM]"},
      {"smiles": "O=C(c1ccc2c(c1)C(=O)OC2=O)c1ccc2c(c1)C(=O)OC2=O", "activity change, negative = inhibition": "-0.629%"},
      {"smiles": "O=S(=O)(O)SSS(=O)(=O)O", "activity change, negative = inhibition": "0.752%"},
      {"smiles": "COc1cc([N+](=O)[O-])ccc1N", "activity change, negative = inhibition": "-0.0836%"},
      {"smiles": "CCCCCC1CCCC(=O)O1", "note": "(stereo not given)", "activity change, negative = inhibition": "0.232%"},
      {"smiles": "N#CCCOCCOCCC#N", "activity change, negative = inhibition": "0.322%"},
      {"smiles": "CN=C(NC#N)NCCSCc1csc(N=C(N)N)n1", "activity change, negative = inhibition": "1.79% [at 42.5 µM]"},
      {"smiles": "COc1ccc(OC)c(NC(=O)CC(C)=O)c1", "activity change, negative = inhibition": "0.877%"},
      {"smiles": "O=C1CC[C@H](C(=O)N2CCCCC2)N1", "activity change, negative = inhibition": "-0.764% [at 42.5 µM]"},
      {"smiles": "OC[C@@H](O)[C@H](O)[C@@H](O)[C@@H](O)CO", "activity change, negative = inhibition": "-0.0785%"},
      {"smiles": "Nc1cc(Cl)cc(S(=O)(=O)O)c1O", "activity change, negative = inhibition": "-4.17%"},
      {"smiles": "CCCCCCCCCCC", "activity change, negative = inhibition": "1.48%"},
      {"smiles": "CNC(=O)NC", "activity change, negative = inhibition": "2.3%"},
      {"smiles": "Nc1ccc(S(=O)(=O)Nc2ccccn2)cc1", "activity change, negative = inhibition": "4.46% [at 42.5 µM]"},
      {"smiles": "BrC/C=C/CBr", "activity change, negative = inhibition": "-1.56% [at 19 µM]"},
      {"smiles": "O=c1[nH]c(=O)c2[nH]c(=O)[nH]c2[nH]1", "activity change, negative = inhibition": "0.717% [at 8.39 µM]"},
      {"smiles": "O=C(O)c1c(Cl)ccc(Cl)c1Cl", "activity change, negative = inhibition": "-1.22%"},
      {"smiles": "CC(=O)Nc1ncc([N+](=O)[O-])s1", "activity change, negative = inhibition": "0.884% [at 42.5 µM]"},
      {"smiles": "C=CCCCCCCCCCCC", "activity change, negative = inhibition": "3.13% [at 8.39 µM]"},
      {"smiles": "COc1ccc(/C=N/NC(=O)c2ccncc2)cc1OC", "activity change, negative = inhibition": "-4.08% [at 42.5 µM]"},
      {"smiles": "NS(=O)(=O)c1cc2c(cc1Cl)NC(C(Cl)Cl)NS2(=O)=O", "note": "(stereo not given)", "activity change, negative = inhibition": "3.54% [at 42.5 µM]"},
      {"smiles": "CC1CCC(C(C)(C)S)C(=O)C1", "note": "(stereo not given)", "activity change, negative = inhibition": "0.527%"},
      {"smiles": "C=C(C)C(=O)OCCCCCCOC(=O)C(=C)C", "activity change, negative = inhibition": "-9.24%"},
      {"smiles": "CCOC(=O)C(C)(C)C", "activity change, negative = inhibition": "-0.531%"}
    ]}
  ]
}
